Assay outcomes deposited in PubChem BioAssay by National Center for Advancing Translational Sciences (NCATS).
HCMV inh: inhibitors of human cytomegalovirus; activity change, negative = inhibition, % at 57.5 µM; HFF cells, HCMV-luciferase reporter, 72 h; stronger effect = lower value; 410,000 tested, 4.5% active; AID 1259415; in the data active = activity change below about -60%; inconclusive = no clear call, values can overlap the other calls; inactive = above about -39%
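After 16 h attachment at 37C, HFF cells received test compound and HCMV-luciferase (1 PFU/cell); reporter luminescence read 72 h later, data normalized against buffer-only and known inhibitor Salinomycin.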
Lassa entry inh: Lassa virus entry inhibition; Lassa virus pseudotype entry inhibition, cell reporter; Potency, µM (series often up to 37.9 µM), without a hit: at the highest dose activity change, negative = inhibition, actives largely listed as inhibitors; 300,000 tested, 1.2% active; calls by dose curve; tested in HEK293 cells; also: potency is read from the fitted curve at half-maximal effect; nearly all actives have a fitted effect of over 50% in size
VACV Venus inh: inhibitors of vaccinia virus (Venus reporter) | Vaccinia virus Venus reporter expression, fluorescence | Potency, µM (top dose mostly 36.5 µM), for the others: top-dose activity change, negative = inhibition, most hits filed as inhibitors | 330,000 tested, 0.46% active | AID 720580; calls by dose curve; tested in A549 cells; also: potency is read from the fitted curve at half-maximal effect; nearly all actives have a fitted effect of over 30% in size
HCV inh: blocks hepatitis C virus; Huh7.5.1 HCVcc-Cre infection, luciferase reporter, 44 h; Potency, µM (top dose mostly 41.8 µM), for the others: at the top dose activity change, negative = inhibition, most hits filed as inhibitors; 340,000 tested, 3.4% active; AID 651820; active = well fitted inhibition curve with a large enough effect; inconclusive = small, poorly fitted or top-dose-only effect, or another doubt; inactive = no such curve, though single readings can be large or run the other way; also: potency is read from the fitted curve at half-maximal effect
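Compounds are dispensed onto cells plated 4 h earlier at 1,000 per well, with HCVcc-Cre virus (about 0.5 moi) added next. Following 44 h of culture, luminescent signal is measured for 15 sec after 15 min with substrate at room temperature.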
Marburg entry inh: inhibitors of Marburg virus binding or cell entry; Marburg virus pseudotyped entry inhibition, cell reporter; Potency, µM (doses to about 37.8 µM), inactives show top-dose activity change, negative = inhibition, actives largely listed as inhibitors; 300,000 tested, 1.8% active; AID 540276; calls by dose curve; tested in HEK293 cells; also: potency is read from the fitted curve at half-maximal effect
VACV mCherry inh: vaccinia inhibition (mCherry reporter) | Potency, µM (series often up to 36.5 µM), for inactives: top-dose activity change, negative = inhibition, usual class: inhibitors | 310,000 tested, 0.63% active | Vaccinia virus mCherry reporter infection, fluorescence | AID 720579; calls by dose curve; tested in A549 cells; also: potency is read from the fitted curve at half-maximal effect; nearly all actives have a fitted effect of over 35% in size
* marks the source's active call; other numbers are inactive results; i = inactive; u = inconclusive; x = no result given; [ ] = dose if it differs, or a comment. The list is not random: actives were taken first. Their share in the collection is about 7.8%. % is scaled to controls: 0 for no effect and ±100 for the full control effect.

SMILES	HCMV inh	Lassa entry inh	VACV Venus inh	HCV inh	Marburg entry inh	VACV mCherry inh
O=S1(=O)N(CCN2CC=C(c3c[nH]c4cc(F)ccc34)CC2)c2cccc3c2N1CCC3	-80*	u	-12%	u	u	i
CCOc1ccc(-n2c(-c3ccccc3)c[n+]3c2CCCCC3)cc1	-100*	x	x	u	x	x
COc1ccc(-c2nc3c(C#N)c[nH]n3c2NC2CCCCC2)cc1	-27	18%[46.1 µM]	u	x	0%[46.1 µM]	u
Cc1ccccc1Cn1cc(NS(=O)(=O)c2cn(C)nc2C)cn1	-60*	x	x	16%	x	x
O=C(Nc1ccc(N2CCOCC2)c(Cl)c1)c1ccc(Cl)cc1	u	-11%	6%	10µM*	2%	-9%
COc1ccccc1C(=O)Nc1ccc2c(c1)nc1n2CCN(Cc2ccccc2)C1	-68*	u	-27%	u	u	-13%
Cc1cc(OCC(=O)Nc2sc3c(c2C(N)=O)CCCC3)ccc1C(C)C	-14	-2%[46.1 µM]	2%	x	x	2%
COc1ccc(-c2nc(Cn3c(SCc4ccc(F)cc4)nc4cccnc43)c(C)o2)cc1	-4	-13%[46.1 µM]	u	x	x	-28%
CCN1CCN(CCCNC(=O)c2ccc3c(c2)NC(=O)c2ccccc2S3)CC1	-3	x	-4%	10µM*	-8%	-9%
Oc1cccc2ccc[n+](CC(O)Cn3c4ccccc4c4ccccc43)c12 (stereo not given)	-21	u	u	22µM*	u	-9%
N=c1c(C(=O)NCCc2ccccc2)cc2c(=O)n3ccccc3nc2n1CCCN1CCOCC1	-17	u	2%	u	7.1µM*	-19%
CCOC(=O)c1cc(-c2ccc(N3CCOCC3)cc2)nn1-c1ccc(F)cc1F	35	u	-10%	11µM*	-29%	-2%
CN=c1scc(-c2ccccc2F)n1/N=C/c1ccc(O)c(O)c1O	-78*	u	-11%	-22%	u	i
COc1ccc(-c2nsc(NC(=O)c3oc4cc(C)c(C)cc4c3C)n2)cc1	u	0%[46.1 µM]	-2%	x	-4%[46.1 µM]	-5%
Cc1ccc(C(=O)N(Cc2nc(-c3ccc(C)cc3)no2)C(C)C)cc1	6	x	-1%	-11%	x	-11%
Oc1ccc(C[C@H]2CN([C@@H](Cc3cccc(O)c3)CN3CCC[C@@H]3CN3C(=S)NC[C@@H]3Cc3ccccc3)C(=S)N2CC2CCCCC2)cc1	-72*	x	u	x	x	u
C=CCC12OC3(OC)CC1[C@H](C)[C@@H](c1ccccc1)C2[C@@]3(C)O (stereo not given in full)	x	x	x	x	0%[14.2 µM]	x
Cc1cnc(SCc2ccccn2)nc1C1CCCN(C(=O)c2cccc(-c3cccc(F)c3)c2)C1 (stereo not given)	x	x	u	x	x	10µM*
CCOC(=O)C1=C(CS(=O)(=O)c2ccc(C)cc2)NC(=O)NC1c1ccc(C(C)C)cc1 (stereo not given)	-39	u	-11%	x	u	-11%
COc1cc2ncnc(NCc3ccc(C)o3)c2cc1OC	0	x	x	-14%	x	x
COc1ccccc1NC(=S)NC(=O)CCc1ccccc1	7	u	-12%	-4%	u	i
CC(Oc1ccccc1)C(=O)Nc1ccc(NC(=O)c2ccccc2)cc1 (stereo not given)	14	26%	-1%	x	-7%	i
COc1cccc(Nc2nc3ccc(C)cc3nc2-n2nc(C)cc2C)c1	20	28%[46.1 µM]	-5%	x	16%[46.1 µM]	-8%
COc1ccc(Cl)cc1N(C)c1nc(N2CCN(S(=O)(=O)c3ccc(C)cc3)CC2)c2ccccc2n1	x	x	-7%	x	x	i
CCC1CCCCN1Cc1c(O)ccc2c(=O)c(-c3ccccc3)coc12 (stereo not given)	-92*	u	-11%	-8%	u	-1%
SMILES	HCMV inh	Lassa entry inh	VACV Venus inh	HCV inh	Marburg entry inh	VACV mCherry inh
CC(=O)N1CCc2cc(S(=O)(=O)Nc3ccc(C)cc3)ccc21	-64*	-1%	-13%	-11%	u	-21%
O=C(c1cnsn1)N1CCOc2ccc(CN3CCOCC3)cc2C1	x	x	-9%	x	x	-12%
O=C1NC(=S)N/C1=C/c1cccc2ccccc12	3	x	x	-9%	0%	x
CCN(CC)CCN(C(=O)c1ccc2ccccc2c1)c1nc2ccc(OC)cc2s1	-6	x	x	u	x	x
Cc1ccc(Cl)cc1N1CCN(C(=O)c2ccc3nc(N4CCC(C)CC4)sc3c2)CC1	u	17%[46.1 µM]	-23%	x	11%[46.1 µM]	-16%
CN(C)C(=O)Cn1c(SCC(=O)NCc2ccc3c(c2)OCO3)nc2ccccc21	1	17%	-9%	-1%	4%	x
